Results filed as inconclusive are left out. Calls of active or inactive are those of the source. The call rests on the fitted dose curve; in most records, active means well fitted curve in the direction sought with a large enough effect in the repeat runs; inconclusive means weak or mixed curves; inactive means no such curve, though single readings can be large; an effect the other way counts as inactive or inconclusive.
Test: qHTS RealTime-Glo MT Cell Viability Assay in HEK293 cells - 0 hour (AID 1224880); further: nearly all actives have a fitted effect of over 45% in size; further: potency means the concentration at half of the fitted maximal effect; on activity change, negative = cytotoxicity: top concentration of the series differs between compounds
Settings: RealTime-Glo luminescence; series mostly up to 76.8 µM; activity change, negative = cytotoxicity: at the top concentration
Summary of the method: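 Luminescence readout at each listed time point; HEK293, 600 cells/well, RealTime-Glo MT reagent added with cells; compounds pinned (23 nL in DMSO) after 5 h at 37 C; continuous culture at 37 C.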
On the % scale 0 is the no-effect control and ±100 the full control effect.

SMILES	activity change, negative = cytotoxicity	Potency
Nc1ccc(S(=O)(=O)Nc2ccnn2-c2ccccc2)cc1	3.82% [at 15.8 µM] (inactive)	
Nc1c2c(nc3ccccc13)CCCC2O (stereo not given)	-4.61% [at 35.3 µM] (inactive)	
C[N+](C)(C)CCCCCC[N+](C)(C)C		inactive
CCc1ccc(O)c(OC)c1	18.4% (inactive)	
OC(CCN1CCCCC1)(c1ccccc1)C1CC2C=CC1C2 (stereo not given)	26.2% [at 35.3 µM] (inactive)	
C=CCS(=O)(=O)O	1.93% (inactive)	
CN(C(=O)c1c(O)c2ccccc2n(C)c1=O)c1ccccc1	-0.0747% [at 35.3 µM] (inactive)	
COC(=O)CCSCCC(=O)OC	0.158% (inactive)	
CC(C)(O)C(=O)c1ccccc1	6.19% (inactive)	
CCCCCOC(=O)CCCCC	-2.27% (inactive)	
OCCOc1ccc(OCCO)cc1	22% (inactive)	
N[C@H]1CN(c2c(F)cc3c(=O)c(C(=O)O)cn(C4C[C@H]4F)c3c2Cl)CC12CC2 (stereo not given in full)	-3.65% [at 35.3 µM] (inactive)	
COc1ccc2c(c1)c(CC(=O)OCC(=O)O)c(C)n2C(=O)c1ccc(Cl)cc1	-21.5% [at 35.3 µM] (inactive)	
COc1ccc2c(c1)CCCC2=O	6.64% [at 35.3 µM] (inactive)	
OC[C@]1(O)OC[C@@H](O)[C@H](O)[C@@H]1O		inactive
NC(=O)Nc1ccccc1	1.25% (inactive)	
CCS(=O)(=O)c1ccc(OC)c(C(=O)OC)c1	0.312% [at 35.3 µM] (inactive)	
COc1ccc(CCN(C)CCCC(C#N)(c2cc(OC)c(OC)c(OC)c2)C(C)C)cc1OC (stereo not given)	-5.19% [at 35.3 µM] (inactive)	

SMILES	activity change, negative = cytotoxicity	Potency
CCCC(=O)O[C@]1(C(=O)CO)CC[C@H]2[C@@H]3CCC4=CC(=O)CC[C@]4(C)[C@H]3[C@@H](O)C[C@@]21C		10.7 µM (active)
CCCCCCOC(=O)CCCCC(=O)OCCCCCC	4.77% (inactive)	
CCOC(C)(C)C	-0.0319% (inactive)	
CCO/C([O-])=N/c1c[n+](N2CCOCC2)no1	6.48% [at 35.3 µM] (inactive)	
O=C1CCCCCCCCCCCN1		inactive
C=C(C)CS(=O)(=O)O	-13% (inactive)	
Brc1c(NC2=NCCN2)ccc2nccnc12	-8.52% [at 35.3 µM] (inactive)	
CCN1CCC[C@H]1CNC(=O)c1c(O)c(Cl)cc(Cl)c1OC	-11.3% [at 35.3 µM] (inactive)	
O=C(O)Cc1ccc(CCNS(=O)(=O)c2ccc(Cl)cc2)cc1	-11.7% [at 35.3 µM] (inactive)	
CCOc1ccc(C(=O)OCCN(CC)CC)cc1	-0.42% [at 35.3 µM] (inactive)	
CCOC(=O)CCC(C)=O	-13.4% (inactive)	
CCO[Si](CCC1CCC2OC2C1)(OCC)OCC (stereo not given)	12.5% (inactive)	
CCN1CCC[C@H]1CNC(=O)c1cc(S(N)(=O)=O)ccc1OC	3.28% [at 35.3 µM] (inactive)	
CC(C)=CCCC(C)CC(=O)O (stereo not given)	-7.15% (inactive)	
CCOC(=O)c1c(C)n(C)c2ccc(O)cc12	6.35% [at 35.3 µM] (inactive)	
COc1c(N2C[C@@H]3CCCN[C@@H]3C2)c(F)cc2c(=O)c(C(=O)O)cn(C3CC3)c12	3.46% [at 35.3 µM] (inactive)	
CC(C)OC(=O)c1ccccc1	0.597% (inactive)	

Test: A CellTox Green Cytotoxicity Assay to monitor cytotoxicity in HEK293 cells - 32 hour (AID 1224881); further: nearly all actives have a fitted effect of over 40% in size
Settings: CellTox Green fluorescence; series mostly up to 35.3 µM; cytotoxicity increase: at the top concentration
Summary of the method: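 Read-out: fluorescence of a cell-impermeant cyanine dye staining DNA of dead cells, proportional to cytotoxicity. HEK293, 600 cells/well with reagent, compound (23 nL DMSO) added after 5 h; reads at 0, 8, 16, 24, 32, 40 h.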

SMILES	cytotoxicity increase	Potency
Nc1ccc(S(=O)(=O)Nc2ccnn2-c2ccccc2)cc1	2.51% [at 15.8 µM] (inactive)	
Nc1c2c(nc3ccccc13)CCCC2O (stereo not given)	8.15% (inactive)	
C[N+](C)(C)CCCCCC[N+](C)(C)C		inactive
CCc1ccc(O)c(OC)c1	-20.5% [at 76.8 µM] (inactive)	
OC(CCN1CCCCC1)(c1ccccc1)C1CC2C=CC1C2 (stereo not given)	22.1% (inactive)	
C=CCS(=O)(=O)O	-6.09% [at 76.8 µM] (inactive)	
CN(C(=O)c1c(O)c2ccccc2n(C)c1=O)c1ccccc1	-4.93% (inactive)	
COC(=O)CCSCCC(=O)OC	-2.72% [at 76.8 µM] (inactive)	
CC(C)(O)C(=O)c1ccccc1	8.85% [at 76.8 µM] (inactive)	
CCCCCOC(=O)CCCCC	-14.1% [at 76.8 µM] (inactive)	
OCCOc1ccc(OCCO)cc1	-0.056% [at 76.8 µM] (inactive)	
N[C@H]1CN(c2c(F)cc3c(=O)c(C(=O)O)cn(C4C[C@H]4F)c3c2Cl)CC12CC2 (stereo not given in full)	1.19% (inactive)	
COc1ccc2c(c1)c(CC(=O)OCC(=O)O)c(C)n2C(=O)c1ccc(Cl)cc1	-6.84% (inactive)	
COc1ccc2c(c1)CCCC2=O	-3.48% (inactive)	
OC[C@]1(O)OC[C@@H](O)[C@H](O)[C@@H]1O		inactive
NC(=O)Nc1ccccc1	-9.2% [at 76.8 µM] (inactive)	
CCS(=O)(=O)c1ccc(OC)c(C(=O)OC)c1	-4.6% (inactive)	
COc1ccc(CCN(C)CCCC(C#N)(c2cc(OC)c(OC)c(OC)c2)C(C)C)cc1OC (stereo not given)	-8.36% (inactive)	

SMILES	cytotoxicity increase	Potency
CCCC(=O)O[C@]1(C(=O)CO)CC[C@H]2[C@@H]3CCC4=CC(=O)CC[C@]4(C)[C@H]3[C@@H](O)C[C@@]21C	0.101% (inactive)	
CCCCCCOC(=O)CCCCC(=O)OCCCCCC	0.456% [at 76.8 µM] (inactive)	
CCOC(C)(C)C	-7.42% [at 76.8 µM] (inactive)	
CCO/C([O-])=N/c1c[n+](N2CCOCC2)no1	-8.4% (inactive)	
O=C1CCCCCCCCCCCN1		inactive
C=C(C)CS(=O)(=O)O	7.24% [at 76.8 µM] (inactive)	
Brc1c(NC2=NCCN2)ccc2nccnc12	-13.9% (inactive)	
CCN1CCC[C@H]1CNC(=O)c1c(O)c(Cl)cc(Cl)c1OC	0.296% (inactive)	
O=C(O)Cc1ccc(CCNS(=O)(=O)c2ccc(Cl)cc2)cc1	-8.69% (inactive)	
CCOc1ccc(C(=O)OCCN(CC)CC)cc1	-2.3% (inactive)	
CCOC(=O)CCC(C)=O	14.6% [at 76.8 µM] (inactive)	
CCO[Si](CCC1CCC2OC2C1)(OCC)OCC (stereo not given)	-4.45% [at 76.8 µM] (inactive)	
CCN1CCC[C@H]1CNC(=O)c1cc(S(N)(=O)=O)ccc1OC	-4.94% (inactive)	
CC(C)=CCCC(C)CC(=O)O (stereo not given)	-1.37% [at 76.8 µM] (inactive)	
CCOC(=O)c1c(C)n(C)c2ccc(O)cc12	2.92% (inactive)	
COc1c(N2C[C@@H]3CCCN[C@@H]3C2)c(F)cc2c(=O)c(C(=O)O)cn(C3CC3)c12	-6.74% (inactive)	
CC(C)OC(=O)c1ccccc1	-13.6% [at 76.8 µM] (inactive)	

From PubChem BioAssay (Tox21)
